Holding throughout (settings): mRNA level, 48 h; actives raise or lower the signal
Read-out in assay [1]: Fatty acid synthase (Homo sapiens) (UniProt P49327)
The experiment in a line: LTEA_HepaRG_FASN: Life Technologies and Expression Analysis (LTEA) Assay for Fatty Acid Synthase (FASN) using HepaRG (AID 2283448). The essentials:
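In human HepaRG cultures, 48 h chemical exposure (up to 100 uM, 0.5% DMSO) preceded TaqMan qRT-PCR of FASN.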

Read-out in assay [2]: Cyclin Dependent Kinase Inhibitor 1A (CDKN1A), CDKN1A (gene 1026)
Briefly: LTEA_HepaRG_CDKN1A: Life Technologies and Expression Analysis (LTEA) Assay for Cyclin Dependent Kinase Inhibitor 1A (CDKN1A) using HepaRG (AID 2283450). The procedure, abridged: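 Cryopreserved HepaRG cells were plated and cultured 48 h, then switched to serum-free induction medium. Chemicals (eight half-log concentrations, top 100 uM, 0.5% DMSO) were applied for 48 h. Lysates underwent qRT-PCR for CDKN1A with housekeeping normalization.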

Read-out in assay [3]: Cyclin D1 (CCND1), CCND1 (gene 595)
Briefly: LTEA_HepaRG_CCND1: Life Technologies and Expression Analysis (LTEA) Assay for Cyclin D1 (CCND1) using HepaRG (AID 2283451).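 As to AC50: TaqMan qRT-PCR transcript level normalised to ACTB GAPDH and POLR2A housekeeping genes.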 The procedure, abridged:
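Human liver HepaRG line; 48 h dosing, 8 conc. ≤100 uM, 0.5% DMSO; TaqMan qRT-PCR mRNA, 3 housekeeping genes; bidirectional curve fit vs DMSO.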

Read-out in assay [4]: catalase (CAT), CAT (gene 847)
The experiment in a line: LTEA_HepaRG_CAT: Life Technologies and Expression Analysis (LTEA) Assay for catalase (CAT) using HepaRG (AID 2283452).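 As to AC50: TaqMan qRT-PCR signal normalized to ACTB GAPDH and POLR2A housekeeping genes.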 The procedure, abridged: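 Expression of CAT was quantified by TaqMan qRT-PCR with ACTB/GAPDH/POLR2A normalization after 48 h chemical exposure of HepaRG. Eight-point half-log series, top 100 uM, in 0.5% DMSO; gain or loss fitted against vehicle.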

Read-out in assay [5]: flavin-containing dimethylaniline monooxygenases 3 (FMO3), FMO3 (gene 2328)
Briefly: LTEA_HepaRG_FMO3: Life Technologies and Expression Analysis (LTEA) Assay for flavin-containing dimethylaniline monooxygenases 3 (FMO3) using HepaRG (AID 2283453). The procedure, abridged: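 Eight-point concentration-response in serum-free HepaRG cultures (top 100 uM, 0.5% DMSO, 48 h). Read-out: FMO3 mRNA level normalized to three endogenous control genes, fitted bidirectionally versus vehicle.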

Read-out in assay [6]: Cytochrome P450 (CYP1A1), CYP1A1 (gene 1543)
Briefly: LTEA_HepaRG_CYP1A1: Life Technologies and Expression Analysis (LTEA) Assay for Cytochrome P450 (CYP1A1) using HepaRG (AID 2283454). The essentials: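 Induction of CYP1A1 mRNA in a human hepatic cell line was measured 48 h after dosing, with 1 mM phenobarbital as induction positive control and 0.5% DMSO vehicle as baseline for bidirectional curve fitting.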

Read-out in assay [7]: CFLAR gene, CFLAR (gene 8837)
The experiment in a line: LTEA_HepaRG_CFLAR: Life Technologies and Expression Analysis (LTEA) Assay for CFLAR gene using HepaRG (AID 2283455). The procedure, abridged: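 Transcript level by qRT-PCR (normalized to ACTB, GAPDH and POLR2A) after 48 h chemical exposure of HepaRG cells, top concentration 100 uM with half-log steps, 0.5% DMSO vehicle, duplicates; fitted bidirectionally against DMSO baseline.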

Read-out in assay [8]: Forkhead box O1 (FOXO1), FOXO1 (gene 2308)
Briefly: LTEA_HepaRG_FOXO1: Life Technologies and Expression Analysis (LTEA) Assay for Forkhead box O1 (FOXO1) using HepaRG (AID 2283456). The procedure, abridged:
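FOXO1 transcript quantified by qRT-PCR after 48 h chemical exposure (top 100 uM, half-log steps, 0.5% DMSO) of HepaRG cells, housekeeping-normalized (ACTB/GAPDH/POLR2A). Changes fitted in both directions relative to vehicle.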

Read-out in assay [9]: growth arrest and DNA damage 45 (GADD45A), GADD45A (gene 1647)
Briefly: LTEA_HepaRG_GADD45A: Life Technologies and Expression Analysis (LTEA) Assay for growth arrest and DNA damage 45 (GADD45A) using HepaRG (AID 2283458). The procedure, abridged:
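Eight-point concentration-response in HepaRG cells: 48 h chemical exposure, 0.5% DMSO vehicle, top dose 100 uM. Normalized qRT-PCR mRNA readout with bidirectional fitting relative to DMSO.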

Read-out in assay [10]: Forkhead box O3 (FOXO3), FOXO3 (gene 2309)
The experiment in a line: LTEA_HepaRG_FOXO3: Life Technologies and Expression Analysis (LTEA) Assay for Forkhead box O3 (FOXO3) using HepaRG (AID 2283459). The essentials:
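FOXO3 transcript measured by qRT-PCR (normalized to ACTB, GAPDH, POLR2A) after 48 h exposure of HepaRG cells in serum-free induction medium. Duplicates, eight half-log concentrations up to 100 uM, 0.5% DMSO; gain or loss fitted against DMSO.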

Read-out in assay [11]: ABC Transporter (ABCB1), ABCB1 (gene 5243)
The experiment in a line: LTEA_HepaRG_ABCB1: Life Technologies and Expression Analysis (LTEA) Assay for ABC Transporter (ABCB1) using HepaRG (AID 2283460). The procedure, abridged:
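ABCB1 transcript level measured by TaqMan qRT-PCR against three housekeeping genes after 48 h chemical exposure of differentiated HepaRG cells. Top concentration 100 uM, half-log steps, eight points, 0.5% DMSO vehicle; bidirectional fit relative to DMSO.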

Read-out in assay [12]: growth arrest and DNA damage 45 (GADD45B), GADD45B (gene 4616)
The experiment in a line: LTEA_HepaRG_GADD45B: Life Technologies and Expression Analysis (LTEA) Assay for growth arrest and DNA damage 45 (GADD45B) using HepaRG (AID 2283461). The essentials: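 Values are bidirectional concentration-response fits against 0.5% DMSO controls. Underlying data: qRT-PCR mRNA levels in human HepaRG liver cells treated 48 h in serum-free induction medium, eight concentrations topping at 100 uM.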

Read-out in assay [13]: ABC Transporter (ABCC3), ABCC3 (gene 8714)
Briefly: LTEA_HepaRG_ABCC3: Life Technologies and Expression Analysis (LTEA) Assay for ABC Transporter (ABCC3) using HepaRG (AID 2283462). The procedure, abridged: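 Differentiated HepaRG liver cells receive test chemicals at eight concentrations (max 100 uM) for 48 h. Expression of ABCC3 is quantified by qRT-PCR against ACTB, GAPDH and POLR2A, and activity is fitted in both directions against the DMSO control.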

Read-out in assay [14]: ABC Transporter (ABCB11), ABCB11 (gene 8647)
The experiment in a line: LTEA_HepaRG_ABCB11: Life Technologies and Expression Analysis (LTEA) Assay for ABC Transporter (ABCB11) using HepaRG (AID 2283463). The procedure, abridged:
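ABCB11 transcript levels quantified by TaqMan qRT-PCR against three housekeeping genes after 48 h chemical exposure of HepaRG cultures. Concentrations up to 100 uM in half-log steps, 0.5% DMSO vehicle; both induction and suppression scored.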

Read-out in assay [15]: ABC Transporter (ABCC2), ABCC2 (gene 1244)
The experiment in a line: LTEA_HepaRG_ABCC2: Life Technologies and Expression Analysis (LTEA) Assay for ABC Transporter (ABCC2) using HepaRG (AID 2283464). The procedure, abridged:
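Gene expression of ABCC2 was determined by qRT-PCR in HepaRG cells exposed 48 h to chemicals (highest 100 uM, half-log dilutions). Activity was fitted in both directions relative to 0.5% DMSO vehicle.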

Read-out in assay [16]: Broad substrate specificity ATP-binding cassette transporter ABCG2 (Homo sapiens) (UniProt Q9UNQ0)
The experiment in a line: LTEA_HepaRG_ABCG2: Life Technologies and Expression Analysis (LTEA) Assay for ABC Transporter (ABCG2) using HepaRG (AID 2283465). The procedure, abridged: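 ABCG2 transcript was quantified by TaqMan qRT-PCR against three housekeeping genes in HepaRG cells. Cells were treated in duplicate for 48 h across an 8-point half-log series up to 100 uM, with 0.5% DMSO vehicle. Gain or loss versus DMSO was fit.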

Read-out in assay [17]: ATP-citrate lyase (ACLY), ACLY (gene 47)
Briefly: LTEA_HepaRG_ACLY: Life Technologies and Expression Analysis (LTEA) Assay for ATP-citrate lyase (ACLY) using HepaRG (AID 2283466). The essentials:
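ACLY mRNA quantified by qRT-PCR on Fluidigm arrays against three housekeeping genes, after 48 h chemical treatment of HepaRG cells (top concentration 100 uM, half-log steps, 0.5% DMSO vehicle). Up- or down-regulation fitted relative to DMSO.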

Read-out in assay [18]: Peroxisomal acyl-coenzyme A oxidase 1 (ACOX1) gene, ACOX1 (gene 51)
The experiment in a line: LTEA_HepaRG_ACOX1: Life Technologies and Expression Analysis (LTEA) Assay for Peroxisomal acyl-coenzyme A oxidase 1 (ACOX1) gene using HepaRG (AID 2283467). The procedure, abridged: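 ACOX1 transcript levels were quantified by TaqMan qRT-PCR against three housekeeping genes after 48 h chemical exposure of differentiated human HepaRG cells. Exposure used eight half-log steps topping at 100 uM, 0.5% DMSO vehicle, in duplicate. Bidirectional curve fits were made relative to DMSO.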

Our source for the outcome and AC50 values is PubChem BioAssay (EPA / NIEHS).

Each structure is given as a SMILES string. Activity calls are given as the source filed them. The calls were made as follows: active = hit-call score of the fitted dose curve at least 0.9, where 1 is the maximum; inactive = score below 0.9.

As usually defined, the AC50 is the midpoint of the concentration-response curve, whichever way the signal moves.

Sequence of Broad substrate specificity ATP-binding cassette transporter ABCG2 (Homo sapiens) (Q9UNQ0 whole entry, looked up): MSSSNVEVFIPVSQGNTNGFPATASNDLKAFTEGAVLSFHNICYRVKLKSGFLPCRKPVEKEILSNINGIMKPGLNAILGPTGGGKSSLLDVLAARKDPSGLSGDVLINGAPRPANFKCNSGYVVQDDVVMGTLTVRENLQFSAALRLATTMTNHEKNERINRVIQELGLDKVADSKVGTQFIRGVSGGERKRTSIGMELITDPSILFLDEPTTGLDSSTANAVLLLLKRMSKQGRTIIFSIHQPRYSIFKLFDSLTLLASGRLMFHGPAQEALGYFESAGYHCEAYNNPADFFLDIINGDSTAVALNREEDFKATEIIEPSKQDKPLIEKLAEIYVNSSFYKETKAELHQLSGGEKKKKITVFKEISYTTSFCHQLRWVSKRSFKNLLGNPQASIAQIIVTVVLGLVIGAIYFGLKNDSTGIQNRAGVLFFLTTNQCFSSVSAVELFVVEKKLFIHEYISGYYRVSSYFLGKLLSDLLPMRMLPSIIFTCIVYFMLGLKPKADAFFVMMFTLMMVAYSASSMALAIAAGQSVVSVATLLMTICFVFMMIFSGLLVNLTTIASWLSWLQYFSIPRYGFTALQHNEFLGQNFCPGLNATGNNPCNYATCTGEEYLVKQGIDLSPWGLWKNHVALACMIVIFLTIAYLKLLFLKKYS
Sequence of Fatty acid synthase (Homo sapiens) (P49327 whole entry, looked up): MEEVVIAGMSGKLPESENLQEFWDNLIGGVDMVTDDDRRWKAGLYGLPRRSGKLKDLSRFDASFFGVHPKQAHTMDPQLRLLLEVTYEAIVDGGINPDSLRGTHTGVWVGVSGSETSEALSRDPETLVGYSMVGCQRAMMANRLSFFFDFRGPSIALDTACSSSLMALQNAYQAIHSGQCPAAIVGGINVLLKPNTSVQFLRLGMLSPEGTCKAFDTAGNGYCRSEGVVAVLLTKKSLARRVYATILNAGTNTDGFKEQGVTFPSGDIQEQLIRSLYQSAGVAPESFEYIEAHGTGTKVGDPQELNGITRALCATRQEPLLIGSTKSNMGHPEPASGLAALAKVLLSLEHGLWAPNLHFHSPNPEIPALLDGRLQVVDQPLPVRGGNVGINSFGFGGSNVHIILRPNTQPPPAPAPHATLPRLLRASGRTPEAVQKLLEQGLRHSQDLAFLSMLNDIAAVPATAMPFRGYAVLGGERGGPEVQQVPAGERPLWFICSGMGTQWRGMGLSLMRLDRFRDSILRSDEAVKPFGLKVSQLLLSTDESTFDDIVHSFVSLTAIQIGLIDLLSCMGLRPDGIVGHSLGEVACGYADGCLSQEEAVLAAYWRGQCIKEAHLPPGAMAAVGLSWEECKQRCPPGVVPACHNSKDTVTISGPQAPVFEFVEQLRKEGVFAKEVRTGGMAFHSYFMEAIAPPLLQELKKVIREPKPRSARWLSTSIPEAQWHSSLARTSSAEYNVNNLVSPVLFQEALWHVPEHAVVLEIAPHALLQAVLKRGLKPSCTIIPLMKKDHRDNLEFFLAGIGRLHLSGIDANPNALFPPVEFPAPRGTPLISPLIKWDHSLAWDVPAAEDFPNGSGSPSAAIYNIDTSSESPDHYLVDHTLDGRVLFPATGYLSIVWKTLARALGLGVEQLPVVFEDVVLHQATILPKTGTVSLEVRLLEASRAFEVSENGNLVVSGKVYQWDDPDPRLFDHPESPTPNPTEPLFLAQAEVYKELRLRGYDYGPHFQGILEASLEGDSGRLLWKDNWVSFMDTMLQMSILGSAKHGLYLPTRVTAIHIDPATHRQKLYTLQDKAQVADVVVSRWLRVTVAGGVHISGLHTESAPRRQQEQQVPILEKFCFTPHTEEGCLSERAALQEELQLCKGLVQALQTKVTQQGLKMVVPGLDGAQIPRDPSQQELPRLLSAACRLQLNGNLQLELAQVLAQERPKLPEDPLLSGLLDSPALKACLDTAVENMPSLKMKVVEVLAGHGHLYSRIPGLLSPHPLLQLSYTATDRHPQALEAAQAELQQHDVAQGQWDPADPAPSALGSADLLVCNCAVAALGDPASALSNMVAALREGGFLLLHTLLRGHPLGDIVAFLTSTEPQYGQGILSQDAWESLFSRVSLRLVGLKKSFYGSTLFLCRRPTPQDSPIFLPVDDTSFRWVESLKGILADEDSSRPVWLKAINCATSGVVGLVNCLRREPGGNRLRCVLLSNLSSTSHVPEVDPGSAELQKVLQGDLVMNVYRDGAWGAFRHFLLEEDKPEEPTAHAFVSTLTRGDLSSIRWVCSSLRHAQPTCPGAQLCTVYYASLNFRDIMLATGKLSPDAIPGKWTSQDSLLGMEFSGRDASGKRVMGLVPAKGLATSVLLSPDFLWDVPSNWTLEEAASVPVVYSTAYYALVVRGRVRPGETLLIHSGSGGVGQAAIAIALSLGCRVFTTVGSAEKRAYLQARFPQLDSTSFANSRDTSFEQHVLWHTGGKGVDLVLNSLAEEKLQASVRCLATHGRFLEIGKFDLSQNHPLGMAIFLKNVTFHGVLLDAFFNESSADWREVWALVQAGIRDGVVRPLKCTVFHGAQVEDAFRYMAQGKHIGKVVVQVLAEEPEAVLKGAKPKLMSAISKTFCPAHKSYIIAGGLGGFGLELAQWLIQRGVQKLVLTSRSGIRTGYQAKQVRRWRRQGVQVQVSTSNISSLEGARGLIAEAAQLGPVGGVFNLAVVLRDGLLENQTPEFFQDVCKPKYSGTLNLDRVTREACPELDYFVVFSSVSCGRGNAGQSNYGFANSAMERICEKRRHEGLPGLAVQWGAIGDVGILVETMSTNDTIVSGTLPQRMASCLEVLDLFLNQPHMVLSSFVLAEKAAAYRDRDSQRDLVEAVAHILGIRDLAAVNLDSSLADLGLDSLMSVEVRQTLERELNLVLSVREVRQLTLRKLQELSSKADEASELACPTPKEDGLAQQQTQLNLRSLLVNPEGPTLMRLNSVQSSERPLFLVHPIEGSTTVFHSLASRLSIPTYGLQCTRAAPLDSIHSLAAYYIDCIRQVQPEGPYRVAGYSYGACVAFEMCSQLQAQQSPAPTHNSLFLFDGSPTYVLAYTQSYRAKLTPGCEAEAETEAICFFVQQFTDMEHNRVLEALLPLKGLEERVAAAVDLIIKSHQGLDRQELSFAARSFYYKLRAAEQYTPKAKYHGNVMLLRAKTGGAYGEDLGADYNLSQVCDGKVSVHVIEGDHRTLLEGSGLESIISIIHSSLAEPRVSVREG

With `COc1cc(OC)nc(Sc2cccc(Cl)c2C(=O)O)n1`, the compound was classed as inactive in assay [1], in assay [2], in [3], in assay [4], in [5] and in assay [6]. For the same compound, the outcome in assay [7], in assay [8], in assay [9], in assay [10], in [11] and in assay [12] was inactive. Besides, the compound was called inactive in [13], in [14], in [15], in [16], in assay [17] and in [18].

For `CC(=NC#N)N(C)Cc1ccc(Cl)nc1`, the call in [1], in assay [2], in assay [3], in assay [4], in assay [5] and in assay [7] was inactive. For the same compound, the result in assay [8], in assay [9], in assay [10], in assay [11], in assay [12] and in assay [13] was inactive. Moreover, the call in assay [14], in [15], in [16], in assay [17] and in [18] was inactive. Also, the AC50 in assay [6] was 50 µM (active).

With `C[Si](Cn1cncn1)(c1ccc(F)cc1)c1ccc(F)cc1`, the AC50 in assay [1] is 91.6 µM (active); in assay [2], 50 µM (active); in assay [3], 40.3 µM (active); in assay [4], 50 µM (active); in assay [5], 37.5 µM (active); in [6], 5.08 µM (active). Besides, the AC50 in assay [7] was 50 µM (active); in [8] it was 74.6 µM (active); in assay [14], 34.5 µM (active); in [15], 50 µM (active); in assay [16] it was 16.3 µM (active); in assay [18] it was 40.9 µM (active). The outcome in [9], in [10], in [11], in assay [12], in assay [13] and in [17] was inactive.

Consider `Cc1ccn2nc(S(=O)(=O)Nc3c(F)cccc3F)nc2n1`, for which the compound was called inactive in [1], in [2], in [3], in assay [4], in [5] and in assay [6]. Further, the compound was classed as inactive in [7], in assay [8], in assay [9], in [10], in assay [11] and in assay [12]. In addition, the result in assay [13], in assay [14], in [15], in [16], in assay [17] and in assay [18] was inactive.
